# Screens as filed in PubChem.
# The list is not random: actives were taken first. Their share in the collection is about 9.3%.
# Sm TGR block: inhibitors of Schistosoma mansoni thioredoxin glutathione reductase; Q962Y6; purified TGR, DTNB reduction, TNB absorbance 405 nm; Potency, µM (highest dose often 114 µM), for inactives: top-dose activity change, negative = inhibition, actives largely listed as inhibitors; 360,000 compounds, 3% hits; also: potency is read from the fitted curve at half-maximal effect; nearly all actives have a fitted effect of over 60% in size
#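 TGR 20 nM + NADPH 100 uM (dispensed conc.), cpd preinc 15 min RT; start with NADPH (500 uM addition) then DTNB (15 mM addition). Kinetic TNB absorbance, 405 nm filter. Four-parameter Hill fit across titration.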
# HCMV inh: blocks human cytomegalovirus replication; AID 1259415; activity change, negative = inhibition, % at 57.5 µM; 410,000 compounds, 4.5% hits; HFF cells, HCMV-luciferase reporter, 72 h; active compounds read low; in the data active = activity change below about -60%; inconclusive = no clear call, values can overlap the other calls; inactive = above about -39%
#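 Luciferase read-out from HCMV-luciferase-infected HFFs (MOI 1 PFU/cell) 72 h post infection at 37C; compounds added after 16 h cell attachment; activity normalized between buffer-only basal and Salinomycin (10uM) inhibitor controls.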
# FMDV inh: foot and mouth disease virus antiviral activity. 410,000 compounds, 1.2% hits. Potency, µM (series often up to 57.9 µM), for the others: at the top dose activity change, negative = inhibition, hits mostly inhibitors. FMDV antiviral cell-based qHTS; calls by dose curve; tested in HEK293T cells; also: read-out not given here; potency is read from the fitted curve at half-maximal effect; nearly all actives have a fitted effect of over 45% in size
# Vaccinia mCherry: vaccinia inhibition (mCherry reporter); Vaccinia virus mCherry reporter infection, fluorescence; Potency, µM (highest dose often 36.5 µM), without a hit: top-dose activity change, negative = inhibition, most hits filed as inhibitors; 310,000 compounds, 0.63% hits; AID 720579; calls by dose curve; tested in A549 cells; also: potency is read from the fitted curve at half-maximal effect; nearly all actives have a fitted effect of over 35% in size
# HCV inhibitor: HCV inhibition | Huh7.5.1 HCVcc-Cre infection, luciferase reporter, 44 h | Potency, µM (highest dose often 41.8 µM), for inactives: at the highest dose activity change, negative = inhibition, most hits filed as inhibitors | 340,000 compounds, 3.4% hits | AID 651820; also: potency is read from the fitted curve at half-maximal effect
#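 Compounds are dispensed onto cells plated 4 h earlier at 1,000 per well, with HCVcc-Cre virus (about 0.5 moi) added next. Following 44 h of culture, luminescent signal is measured for 15 sec after 15 min with substrate at room temperature.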
# Vaccinia Venus: vaccinia inhibition (Venus reporter); Vaccinia virus Venus reporter expression, fluorescence; AID 720580; 330,000 compounds, 0.46% hits; Potency, µM (top dose mostly 36.5 µM), inactives show at the highest dose activity change, negative = inhibition, hits mostly inhibitors; calls by dose curve; tested in A549 cells; also: potency is read from the fitted curve at half-maximal effect; nearly all actives have a fitted effect of over 30% in size
# The depositor's hits bear a star; i = inactive; ? = inconclusive; . = no result given. Unless noted, calls follow the shape of the dose curve; as a rule, active = well fitted curve in the direction sought with a large enough effect; inconclusive = small, poorly fitted or top-dose-only effect, or another doubt; inactive = no such curve, though single readings can be large; an effect the other way counts as inactive or inconclusive. % is scaled to controls: 0 for no effect and ±100 for the full control effect.
SMILES,Sm TGR block,HCMV inh,FMDV inh,Vaccinia mCherry,HCV inhibitor,Vaccinia Venus
COc1ccccc1-c1cc(C(F)(F)F)nc(S(=O)(=O)CCCC(=O)N2CCCCC2C)n1 (stereo not given),22µM*,14,7.9µM*,-27%,?,-21%
O=c1c2sc3nc(N4CCOCC4)c4c(c3c2ncn1CCc1ccccc1)CCCC4,13%,-33,-10%,-7%,-21%,-7%
N#CC1c2ccccc2C=CN1C(=O)c1ccc(N(CCCl)CCCl)cc1 (stereo not given),.,-40,-9%,-13%,.,-24%
Cc1ccc(C)c(Nc2ncnc3onc(C)c23)c1,-1%,-13,-14%,-1%,.,-6%
Cc1ccsc1/C=N/NC(=O)c1cc(-c2ccncc2)nc2ccccc12,-4%,-95*,-20%,?,?,?
CNC(=S)N/N=C/c1cn(CCOc2ccccc2OC)c2ccccc12,-14%,66,0%,4.5µM*,?,7.1µM*
CC(C)(C)OC(=O)C[C@@H]1C/C=C\C[C@H](CC(=O)N(CCO)Cc2ccccc2)C(=O)N[C@@H](c2ccccc2)COC1=O,.,4,-12%,?,-4%,-29%
COc1ccc(NC(=O)COC(=O)Cn2cnc3ccccc32)cc1,.,-4,-2%,-18%,31%,-2%
COc1ccccc1NC(=O)CSc1nncn2c1cc1sccc12,5%,?,-15%,?,.,-30%
N#CCCn1cc(/C=N/O)c(-c2ccccc2)n1,0%,-8,8%,.,10%,.
CCCCNC(=O)C(NC(=O)c1ccc(-c2ccccc2)cc1)C(=O)c1ccccc1 (stereo not given),.,-81*,22%,-9%,.,-15%
CN(C)N1C(N)=C(C#N)C(c2ccsc2)C2=C1CC(C)(C)CC2=O (stereo not given),-16%,-29,-24%,i,41%,-15%
CCOc1ccc(CCNC(=O)COC(=O)/C=C/c2cccc(OC)c2)cc1OCC,-9%,-8,0%,-6%,-29%,-6%
COc1ccc(C(C)=O)cc1CSc1nnc(Nc2ccccc2)s1,-23%,-70*,?,-14%,?,?
COc1ccccc1Nc1cc(C)nc(Nc2ccccc2OC)n1,-2%,-29,-23%,-15%,2.5µM*,-23%
COc1ccc(-c2[nH]ncc2CN2CCC(C(=O)N3CCOCC3)CC2)c(F)c1,8%,-63*,-5%,-9%,10%,-9%
CN(CC(=O)Nc1ccc(F)cc1)C(=O)COC(=O)c1cc(Br)c(Br)s1,.,-10,-19%,.,-19%,.
O=C(Oc1ccc([N+](=O)[O-])cc1)c1cncc(Br)c1,18µM*,-25,39%,i,-3%,-7%
COc1ccc(-c2ccc(-c3noc(C(C)C)n3)c(OC)n2)cc1,-23%,76,1%,.,1.6µM*,-14%
O=C(O)C(Cc1ccccc1)N1C(=O)/C(=C/C=C/c2ccco2)SC1=S (stereo not given),6.3µM*,-23,-15%,8%,34%,54%
c1ccc(CSc2nc3ccccc3[nH]2)cc1,0%,57,17%,-13%,-24%,-2%
c1ccc(C(Cc2nc(-c3ccncc3)no2)c2ccccc2)cc1,-1%,-69*,?,.,7.9µM*,.
Cc1cn([C@@H](CCCCN)C(=O)NCCCCCCCCCCC(=O)N2CCNCC2)nn1,-14%,-6,-10%,i,10%,-1%
O=P(O)(CCc1ccccn1)CN1CCOCC1,1%,5,21%,-17%,12%,-15%
O=C1CCCN1c1ccc(S(=O)(=O)Nc2ccc3c(c2)OCCO3)cc1,3%,-81*,.,?,?,?
SMILES,Sm TGR block,HCMV inh,FMDV inh,Vaccinia mCherry,HCV inhibitor,Vaccinia Venus
COCCN1C(=O)N[C@@H](CCc2ccccc2)[C@@H](C(=O)OC)[C@H]1C,.,4,-22%,i,-6%,-2%
O=C(/C=C/c1ccco1)NC(=S)Nc1cccc([N+](=O)[O-])c1,45µM*,45,36%,?,?,?
O=C(Nc1ccc(NC(=O)c2ccco2)nc1)c1ccco1,-1%,?,-43%,i,14%,-10%
Cc1c(C(=O)Nc2ccccc2)cn2c(nc3ccccc32)c1C#N,7%,26,-21%,i,1%,-14%
COc1ccc(-c2nc(CCNS(=O)(=O)c3ccc4c(c3)OCCO4)cs2)cc1,7%,-35,10%,?,11µM*,-25%
COc1ccc(-c2oc3ccccc3c2C#Cc2cncn2C)cc1,-19%,5,7%,?,2.8µM*,?
O=C(CSc1n[nH]c(-c2ccco2)n1)Nc1sc2c(c1C(=O)Nc1ccccc1)CCCC2,-21%,18,-18%,.,?,.
Clc1cccc(Cn2ncc3ccccc32)c1,5%,1,15%,-1%,-13%,-5%
COc1ccc(NC(c2ccccc2)c2ccncc2)cc1 (stereo not given),40µM*,-2,-14%,.,-4%,.
CCOc1ccc(C(=O)NC(=S)Nc2cccc(S(=O)(=O)NC3=NCCC3)c2)cc1,-4%,-17,2%,-10%,14µM*,?
Cc1cc(C)c2c(=O)c3c(oc2c1)C(=O)N(Cc1ccc(F)cc1)C3c1cccc(O)c1 (stereo not given),1%,-66*,-11%,-28%,.,?
C/C(N)=C(/C#N)C(=O)CSc1nnc(COc2ccccc2Cl)o1,-4%,2,29%,7.9µM*,-3%,?
O=C(Nc1cccs1)Nc1cc(C(F)(F)F)ccc1Cl,-4%,-26,8%,-24%,.,-25%
Cc1nc2ccc(NS(=O)(=O)c3ccc(Br)cc3)cc2s1,-5%,-60*,-5%,.,?,.
Cc1ccc(N(Cc2cc(=O)[nH]c3ccccc23)C(=O)CCl)c(C)c1,13µM*,-97*,35µM*,?,?,?
Cc1ccc(S(=O)(=O)N2CCCOC2CNC(=O)C(=O)NCc2ccccc2C)cc1 (stereo not given),-4%,2,13%,?,.,-22%
Cc1cc(C)n(C(=O)/C(C#N)=N/Nc2cc(Cl)cc(Cl)c2)n1,-1%,.,?,?,10µM*,?
COc1ccccc1NC(=O)c1ccccc1NS(=O)(=O)c1cccs1,0%,5,-18%,-5%,10%,-12%
COc1ccc(C(=O)N2CCC(C(=O)NC3CC3)CC2)cc1,1%,-29,15%,29%,5%,-2%
O=C(COC(=O)c1ccccc1C(=O)c1ccc(Cl)cc1)NCCc1ccccc1,-5%,-76*,-17%,?,-12%,?
O=c1c2ccccc2nc(-c2ccccc2)n1Cc1ccc(Cl)cc1,-17%,-1,-9%,-13%,-6%,-12%
